The list is not random: actives were taken first. Their share in the collection is about 19%.
TDP1 cell CPT = DT40-hTDP1 cell growth loss with CPT; 12% of 420,000 active; Potency, µM (titrated, usually from 46.2 µM), inactives show top-dose activity change, negative = growth inhibition, hits mostly inhibitors; chicken DT40 Tdp1-/-;hTDP1 cells + 20 nM CPT, ATP luminescence, 48 h; also: potency is read from the fitted curve at half-maximal effect; nearly all actives have a fitted effect of over 55% in size
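Chicken DT40 Tdp1-/- cells complemented with human TDP1, 400 cells/well, exposed to compounds plus 20 nM camptothecin for at least 48 h at 37 C; viability read as ATP content by CellTiter-Glo luminescence.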
IL-1B inflam inh = blocks inflammasome-driven IL-1 beta release. activity change, % at 57.5 µM. THP-1 LPS/ATP IL-1B secretion, AlphaLISA, 16 h; stronger effect = lower value. 4.7% of 360,000 active; in the data active = activity change below about -50%; inconclusive = mostly about -30% to -49%
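Secreted IL-1B measured by AlphaLISA bead assay after 16 h compound exposure of THP-1 cells; compounds (final up to 57.5 uM) added 1 h before LPS (250 ng/mL) and ATP (1.25 mM) stimulation; lower signal means less secretion.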
ELG1 DNA repair = blocks ELG1-dependent DNA repair in HEK293T cells; HEK293T ELG1-luciferase reporter, luminescence, 16 h; DNA damage induced by 5-fluorouridine; Potency, µM (series often up to 46.1 µM), for inactives: at the top dose activity change, negative = inhibition, actives largely listed as inhibitors; 2.3% of 330,000 active; AID 504467; also: potency is read from the fitted curve at half-maximal effect; nearly all actives have a fitted effect of over 55% in size
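Luminescence from the luciferase reporter, measured 30 min after ONE-Glo reagent at room temperature, was the read-out. Beforehand, 2,000 cells per well were exposed for 16 hr at 37 °C to 5-fluorouridine together with compound or vehicle.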
HT1080 IDH1KD tx = toxicity to HT-1080 IDH1 knockdown cells (counter line) | 2% of 360,000 active | Potency, µM (doses to about 46.1 µM), for the others: at the top dose activity, negative = toxicity, actives largely listed as cytotoxic | AID 686971 | HT-1080 IDH1 knockdown viability, ATP luminescence, 48 h;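 also: potency is read from the fitted curve at half-maximal effect; 0% = DMSO wells and -100% = cell-free medium wells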
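Using the IDH1-knockdown HT-1080 line run in the same batch and compound series as the NT line, viability after 48 h at 37 °C was determined by CellTiter-Glo luminescence and expressed as % activity.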
DT40 TDP1 no CPT = qHTS for Inhibitors of human tyrosyl-DNA phosphodiesterase 1 (TDP1): qHTS in cells in absence of CPT. DT40 Tdp1-/- hTDP1 cells, no CPT, ATP luminescence, 48 h. Potency, µM (titrated, usually from 46.2 µM), inactives show top-dose activity change, negative = growth inhibition, usual class: inhibitors. 15% of 420,000 active; also: potency is read from the fitted curve at half-maximal effect; nearly all actives have a fitted effect of over 55% in size
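Seeded 400 DT40-hTDP1 cells/well (vehicle DMSO, no 20 nM CPT); pinned compounds; ≥48 hr at 37 °C; CellTiter-Glo luminescence as viability measure.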
HT1080NT lethal = kills 2HG-producing HT-1080-NT fibrosarcoma cells; HT-1080-NT fibrosarcoma viability, CellTiter-Glo ATP luminescence, 48 h; Potency, µM (doses to about 46.1 µM), for the others: top-dose activity, negative = less viability, most hits filed as cytotoxic; 1.6% of 360,000 active; AID 686970;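 also: NT is the 2HG producing partner of a matched IDH1 knockdown line; potency is read from the fitted curve at half-maximal effect; 0% = DMSO-treated cells and -100% = media-only wells without cells; nearly all actives have a fitted effect of over 55% in size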
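Viability by CellTiter-Glo luminescence after 48 h compound exposure at 37C of HT-1080-NT cells (750/well, RPMI, 5% FBS). % activity scaled between DMSO wells and medium-only wells, then curve-fitted and categorized by curve class.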
The depositor's hits bear a star; i = inactive; ? = inconclusive; nt = not tested or not shown; ! = a repeat was not active; [ ] = dose if it differs, or a comment. Unless noted, calls follow the shape of the dose curve; as a rule, active = well fitted curve in the direction sought with a large enough effect; inconclusive = small, poorly fitted or top-dose-only effect, or another doubt; inactive = no such curve, though single readings can be large; an effect the other way counts as inactive or inconclusive. Unless noted, % is scaled to controls: 0 for no effect and ±100 for the full control effect.

SMILES	TDP1 cell CPT	IL-1B inflam inh	ELG1 DNA repair	HT1080 IDH1KD tx	DT40 TDP1 no CPT	HT1080NT lethal
O=C(NCc1ccccc1)C(c1ccccc1F)n1c(=O)c(-c2ccccc2)nc2ccccc21 (configuration not stated)	16µM*	-15	nt	-8%	?	-14%
COc1ccc(C(=O)OCc2c(-c3ccccc3)ncc3ccccc23)cc1	16µM*	0	?	-17%	?	-15%
Cc1cccc(Nc2nc(N3CCOCC3)nc(N3CCOCC3)n2)c1	9.2µM*	-76*	7.3µM*	-21%	?	-8%
COC(=O)c1scc(-c2ccc(C)cc2)c1S(=O)(=O)Nc1ccc(NC(C)=O)cc1	18µM*	nt	nt	nt	?	nt
CCCN1CNc2c(c(=O)[nH]c(=S)n2CCc2cc(C)ccc2C)C1	?	nt	nt	14%	13µM*	4%
CCCCCCN1C[C@H](n2cc(-c3ccc(F)cc3)nn2)[C@@H](O)C[C@@H]1c1ccccc1	?	12	nt	15%	?	7%
COC(=O)CSc1nc(SC)nc2c1sc1nc(-c3ccco3)c3c(c12)CC(C)(C)OC3	21%	27	nt	18%	-4%	12%
Cc1ccc(-c2nnc3n2N=C(c2ccccc2Br)CS3)cc1	12µM*	-7	?	?	8.2µM*	?
O=C(Nc1ccc(Cl)cc1Cl)c1cc(S(=O)(=O)N2CCC3(CC2)OCCO3)ccc1F	16µM*	nt	nt	nt	16µM*	nt
O=[N+]([O-])c1ccc2c(c1)Cc1cc(F)ccc1-2	-5%	-21	nt	30%	?	?
Cc1ccc(C)c(NC(=O)CCCN2C(=O)C(c3ccccc3)Oc3cccnc32)c1 (configuration not stated)	18µM*	nt	nt	nt	23µM*	nt
C=CCNC(=O)c1c(N)n(-c2cccc(S(N)(=O)=O)c2)c2nc3ccccc3nc12	15µM*	-59*	9.2µM*	?	12µM*	?
O=C(CSc1nnc(Nc2ccccc2)s1)NN1C(=O)NC2(CCCCC2)C1=O	-25%	-11	0%	-1%	-23%	1%
O=S(=O)(c1ccc(Br)c2nsnc12)N1CCOCC1	-19%	-54*	14%	3%	-19%	8%
Cc1cccc(NCc2ccc(Br)cc2)n1	?	-62*	21%	0%	?	-21%
COc1ccccc1CNS(=O)(=O)CCNC1CC1	-9%	8	nt	1%	-21%	15%
Cc1ccc2c(c1)c(=O)c(C(=O)c1ccncc1)cn2CC(=O)Nc1ccccc1Cl	-26%	nt	nt	nt	-1%	nt
Cc1nc2ccc(NC(=O)c3oc4ccc(F)cc4c3C)cc2s1	-5%	9	?	1%	9%	0%
COc1cccc(Nc2nc(C(N)c3ccccc3Cl)cs2)n1 (configuration not stated)	21µM*	?	nt	?	15µM*	?
CCCN1CCc2[nH]c(=S)[nH]c(=O)c2C1	-1%	15	11%	11%	-33%	5%
COc1ccc(-c2cn3c(n2)sc2cc(C(=O)Nc4cc(OC)cc(OC)c4)ccc23)cc1	1%	nt	nt	nt	-22%	nt
CN(CC(=O)NCCc1ccccc1)Cc1ccco1	-3%	-3	?	1%	-27%	0%
CN(CC(=O)Nc1cccc(F)c1)C(=O)COc1cccc2c1OC(C)(C)C2	-8%	i	10%	16%	?	4%
C[C@@H]1C[C@H]2[C@@H]3C[C@H](F)C4=CC(=O)C=C[C@]4(C)[C@@]3(Cl)[C@@H](O)C[C@]2(C)[C@H]1C(=O)COC(=O)C(C)(C)C	-22%	?	?	?	?	?
CN(C)CCNc1ccc(CO)c2sc3ccc(O)cc3c(=O)c12	0.026µM*	-100*	nt	16µM*	0.15µM*	?
SMILES	TDP1 cell CPT	IL-1B inflam inh	ELG1 DNA repair	HT1080 IDH1KD tx	DT40 TDP1 no CPT	HT1080NT lethal
CCOc1c(Cl)cnn(-c2ccc(C)cc2)c1=O	-23%	6	13%	19%	?	19%
CC(Oc1ccccc1F)C(=O)NCC1(N2CCOCC2)CCCCC1 (configuration not stated)	?	nt	nt	nt	18µM*	nt
Cc1c(-c2ccccc2Cl)nc2ccccc2c1C(=O)O	0%	5	0%	2%	-1%	2%
Cc1ccc(-c2nc3ccccc3o2)cc1NC(=S)NC(=O)/C=C/c1ccco1	2.9µM*	-2	?	?	2.9µM*	?
CCCCN(CC)CCNc1ncnc2onc(-c3ccc(Cl)cc3)c12	-21%	nt	nt	nt	-19%	nt
COc1cc(/C=N/NC(=S)NCc2ccccc2)ccc1OCC#N	21µM*	0	?	-11%	23µM*	-7%
Cc1cn(C2CCCCO2)c(=O)[nH]c1=O (configuration not stated)	8%	3	nt	5%	-2%	6%
Cc1ccc(NC(=O)CN2c3cccc4cccc(c34)S2(=O)=O)cc1S(=O)(=O)N1CCOCC1	?	14	?	-10%	18µM*	-4%
O=S1(=O)CCOCCCN1Cc1ccccc1Br	29µM*!	-3	-4%	-1%	-28%	9%
CCOC(=O)C1(Cc2ccccc2)CCCN(C(=O)C=C(C)C)C1 (configuration not stated)	?	11	?	9%	-51%	5%
CCOC(=O)c1c(NC(=O)CSc2nc(C)cc(C)c2C#N)sc(C(C)=O)c1C	9.2µM*	12	?	-16%	7.3µM*	?
CN(C)S(=O)(=O)c1ccc2c(c1)Cc1cc(S(=O)(=O)N(C)C)ccc1-2	16%	-2	2.3µM*	1%	-9%	?
Cc1ccc(/C=C/C(=O)N2CCc3ccccc3C2)cc1	?	-7	?	-9%	?	10%
CCOC(=O)CSC1=NC(=O)/C(=C/c2ccc(Br)cc2)S1	2.6µM*	-64*	?	?	4.1µM*	?
COC(=O)CC1C2(C)CC34OC5(C)O[C@@]6(C7/C(=C(/O)C(C)C)C(=O)OC(c8ccoc8)[C@]7(C)C(OC(C)=O)C(OC(C)=O)[C@]6(O5)[C@@]13C)C(OC(C)=O)[C@]4(O)C2OC(=O)C(C)C (some centres not stated)	-14%	nt	nt	nt	-4%	nt
CN1CC(c2ccccn2)C2(SC(=S)N(Cc3ccccc3)C2=O)C12C(=O)Nc1ccccc12 (configuration not stated)	?	-22	-1%	?	-29%	?
CCOC(=O)c1ccccc1NC(=O)c1cc(S(=O)(=O)N2CCOCC2)ccc1F	?	-54*	-16%	0%	?	-11%
